Measurements: PubChem BioAssay (EPA / NIEHS)
Results filed as inconclusive are left out. Where a structure was tested more than once in an assay, its records may differ in their call. Active and inactive are the calls of the source. Rule for the calls, unless noted: active = hit-call score of the fitted dose curve at least 0.9, where 1 is the maximum; inactive = score below 0.9.

What was measured:
[1] = ATG_NF_kB_CIS: Attagene CIS-FACTORIAL HepG2 Assay for human Nuclear Factor Kappa B (NF-kB) (AID 2282991); conditions: HepG2 Attagene cis-factorial NF-kB reporter mRNA; actives raise or lower the signal
Summary of the method: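 Endogenous transcription factor activity in HepG2 was captured via cis-regulated reporter constructs; after 24 h dosing, reporter mRNA was reverse-transcribed, amplified, fluorescently labelled and sized by capillary electrophoresis, with activity fitted bidirectionally relative to DMSO.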

[2] = ATG_NRF2_ARE_CIS: Attagene CIS-FACTORIAL HepG2 Assay for human Nuclear Factor Erythroid 2 Related Factor 2 (NFR2) response to Antioxidant Response Elements (ARE) (AID 2282992); conditions: HepG2 Attagene ARE/NRF2 reporter, transcription factor activity; actives raise or lower the signal
Summary of the method: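 Endogenous transcription factor activity read out as reporter transcript levels (RT-PCR plus capillary electrophoresis, fluorescence) in transiently transfected HepG2 cells. Measured at 24 h after dosing; gain or loss of signal fitted versus DMSO.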

[3] = ATG_Oct_MLP_CIS: Attagene CIS-FACTORIAL HepG2 Assay for human Octamer-Binding Transcription Factor (Oct) (AID 2282993); conditions: HepG2 Attagene cis-factorial Oct reporter, mRNA; actives raise or lower the signal
Summary of the method: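 Readout is reporter transcript level from RT-PCR with fluorescent primer extension and capillary electrophoresis, fitted in both directions against DMSO. Transfected HepG2 reporter units report endogenous factor activity after 24 h dosing.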

[4] = target: Cellular tumor antigen p53 (Homo sapiens) (UniProt P04637); assay: ATG_p53_CIS: Attagene CIS-FACTORIAL HepG2 Assay for human p53 Transcription Factor (AID 2282994); conditions: HepG2 p53 cis-element reporter, Attagene mRNA; actives raise or lower the signal
Chain of Cellular tumor antigen p53 (Homo sapiens) (P04637 whole entry, looked up): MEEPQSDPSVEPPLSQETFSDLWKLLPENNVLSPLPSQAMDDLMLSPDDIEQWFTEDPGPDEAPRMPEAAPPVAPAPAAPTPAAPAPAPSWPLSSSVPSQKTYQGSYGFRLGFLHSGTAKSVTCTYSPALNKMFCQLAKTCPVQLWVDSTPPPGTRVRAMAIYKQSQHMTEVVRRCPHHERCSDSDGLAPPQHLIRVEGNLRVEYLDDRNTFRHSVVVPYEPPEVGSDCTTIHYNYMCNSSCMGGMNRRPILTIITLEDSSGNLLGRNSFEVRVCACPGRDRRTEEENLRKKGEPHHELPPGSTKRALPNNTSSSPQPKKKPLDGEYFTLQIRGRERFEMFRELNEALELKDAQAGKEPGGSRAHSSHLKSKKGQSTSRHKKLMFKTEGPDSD
Summary of the method: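 Endogenous p53 activity read in transiently transfected HepG2 from a cis-element-driven reporter transcript after 24 h exposure. RNA reverse-transcribed, PCR-amplified, fluorescently labelled and sized by capillary electrophoresis; gain or loss fitted against DMSO baseline.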

[5] = BSK_3C_TissueFactor: BioMAP Diversity Plus: 3C Assay for Tissue Factor Biomarker Activity (AID 2282997); conditions: BioMAP 3C HUVEC, tissue factor biomarker readout; actives raise or lower the signal
Summary of the method: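 Tissue Factor measured by ELISA, 24 h after treatment of primary HUVEC in the BioMAP 3C setting.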

[6] = BSK_3C_uPAR: BioMAP Diversity Plus: 3C Assay for Urokinase-type plasminogen activator receptor (uPAR) Biomarker Activity (AID 2282998); conditions: BioMAP 3C HUVEC, uPAR biomarker ELISA; actives raise or lower the signal
Summary of the method: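 Cell-surface uPAR on HUVEC (3C system) read by ELISA at 24 h post-treatment, with DMSO as baseline and fitting in both directions. Parallel cultures stained with SRB to flag overt cytotoxicity.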

[7] = BSK_3C_VCAM1: BioMAP Diversity Plus: 3C Assay for Vascular cell adhesion molecule 1 (VCAM1) Biomarker Activity (AID 2282999); conditions: BioMAP 3C HUVEC, VCAM1 ELISA, cytokine-stimulated; actives raise or lower the signal
Summary of the method: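 Vascular primary endothelium (human umbilical vein) was exposed to chemicals and assayed 24 h later. VCAM-1 levels came from ELISA, with DMSO serving as baseline for bidirectional fitting.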

[8] = BSK_4H_Eotaxin3: BioMAP Diversity Plus: 4H Assay for Eotaxin 3 Biomarker Activity (AID 2283000); conditions: primary human endothelial cells (HUVEC); actives raise or lower the signal
Summary of the method: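 Eotaxin-3 (CCL26) levels were measured by ELISA in HUVEC primary cultures 24 h post-dosing. Gain or loss of signal was fitted in both directions, with DMSO serving as baseline and negative control.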

[9] = target: human Peroxisome Proliferator-activated Receptor alpha (PPARa), PPARA (gene 5465) (UniProt Q07869); assay: ATG_PPARa_TRANS: Attagene TRANS-FACTORIAL HepG2 Assay for human Peroxisome Proliferator-activated Receptor alpha (PPARa) (AID 2283001; active = hit-call score of the fitted dose curve at least 0.9, where 1 is the maximum)
Chain of human Peroxisome Proliferator-activated Receptor alpha (PPARa), PPARA (gene 5465) (Q07869 whole entry, looked up, the tested form may be a part): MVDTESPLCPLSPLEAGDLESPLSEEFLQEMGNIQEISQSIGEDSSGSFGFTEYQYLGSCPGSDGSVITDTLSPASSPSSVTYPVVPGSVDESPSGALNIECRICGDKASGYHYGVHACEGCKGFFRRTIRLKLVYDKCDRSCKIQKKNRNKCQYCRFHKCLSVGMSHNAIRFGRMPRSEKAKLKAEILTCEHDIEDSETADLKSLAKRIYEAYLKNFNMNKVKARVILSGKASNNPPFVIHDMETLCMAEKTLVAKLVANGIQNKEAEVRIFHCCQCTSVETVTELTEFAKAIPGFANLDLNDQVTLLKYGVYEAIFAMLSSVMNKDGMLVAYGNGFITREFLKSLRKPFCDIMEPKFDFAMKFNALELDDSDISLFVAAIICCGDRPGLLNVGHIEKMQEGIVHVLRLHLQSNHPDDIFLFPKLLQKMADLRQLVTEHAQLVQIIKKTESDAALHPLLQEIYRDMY
Summary of the method: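 Exposure: 24 h, transiently transfected HepG2 cells. Endpoint: GAL4-UAS reporter mRNA, RT-PCR with capillary electrophoresis fluorescence. Baseline: DMSO; increases fitted.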

[10] = target: human Peroxisome Proliferator-activated Receptor delta (PPARd), PPARD (gene 5467) (UniProt Q03181); assay: ATG_PPARd_TRANS: Attagene TRANS-FACTORIAL HepG2 Assay for human Peroxisome Proliferator-activated Receptor delta (PPARd) (AID 2283002; active = hit-call score of the fitted dose curve at least 0.9, where 1 is the maximum)
Chain of human Peroxisome Proliferator-activated Receptor delta (PPARd), PPARD (gene 5467) (Q03181 whole entry, looked up, the tested form may be a part): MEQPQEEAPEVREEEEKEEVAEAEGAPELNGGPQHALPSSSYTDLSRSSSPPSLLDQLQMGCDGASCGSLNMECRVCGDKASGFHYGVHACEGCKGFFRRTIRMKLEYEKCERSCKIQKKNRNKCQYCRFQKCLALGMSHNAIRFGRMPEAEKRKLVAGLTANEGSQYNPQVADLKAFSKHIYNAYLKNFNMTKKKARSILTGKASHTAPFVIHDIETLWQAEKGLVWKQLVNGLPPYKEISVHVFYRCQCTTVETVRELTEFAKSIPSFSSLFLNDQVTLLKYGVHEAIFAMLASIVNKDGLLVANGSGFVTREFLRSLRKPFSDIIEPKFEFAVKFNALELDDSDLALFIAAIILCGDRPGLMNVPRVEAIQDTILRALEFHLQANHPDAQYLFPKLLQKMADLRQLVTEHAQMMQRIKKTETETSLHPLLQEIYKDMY
Summary of the method: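 Multiplexed trans-activation format: HepG2 liver cells expressing exogenous NR-Gal4 chimeras and GAL4-UAS reporters were exposed for 24 h. Reporter mRNA was detected by RT-PCR with capillary electrophoresis fluorescence; activity fitted as gain of signal relative to DMSO.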

[11] = read-out: Intercellular Adhesion Molecule 1 (ICAM1), ICAM1 (gene 3383); assay: BSK_3C_ICAM1: BioMAP Diversity Plus: 3C Assay for Intercellular Adhesion Molecule 1 (ICAM1) Biomarker Activity (AID 2283003); conditions: primary human endothelial cells (HUVEC); actives raise or lower the signal
Summary of the method: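 ELISA read-out of ICAM-1; HUVEC (primary human), 3C system, 24 h post-dosing; bidirectional fit vs DMSO baseline.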

[12] = target: human Retinoic Acid Receptor beta (RARb), RARB (gene 5915) (UniProt P10826); assay: ATG_RARb_TRANS: Attagene TRANS-FACTORIAL HepG2 Assay for human Retinoic Acid Receptor beta (AID 2283004; active = hit-call score of the fitted dose curve at least 0.9, where 1 is the maximum)
Chain of human Retinoic Acid Receptor beta (RARb), RARB (gene 5915) (P10826 whole entry, looked up, the tested form may be a part): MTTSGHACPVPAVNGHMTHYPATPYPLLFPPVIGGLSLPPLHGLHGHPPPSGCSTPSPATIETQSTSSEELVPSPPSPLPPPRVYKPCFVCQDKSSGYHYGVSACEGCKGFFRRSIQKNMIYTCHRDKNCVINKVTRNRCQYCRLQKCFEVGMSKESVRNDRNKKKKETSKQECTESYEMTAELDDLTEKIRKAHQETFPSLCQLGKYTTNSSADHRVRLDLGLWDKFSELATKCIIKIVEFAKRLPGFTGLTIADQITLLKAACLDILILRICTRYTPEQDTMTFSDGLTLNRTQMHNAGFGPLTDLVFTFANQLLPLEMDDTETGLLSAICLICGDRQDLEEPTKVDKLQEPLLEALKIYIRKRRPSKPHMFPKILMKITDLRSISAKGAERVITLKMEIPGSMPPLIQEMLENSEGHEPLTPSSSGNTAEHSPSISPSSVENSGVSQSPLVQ
Summary of the method: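 HepG2 cells were transiently transfected with GAL4-UAS reporter units that report activity of exogenous chimeric NR-Gal4 proteins, then exposed to compound for 24 h. Reporter mRNA was quantified by RT-PCR with capillary electrophoresis fluorescence, as gain of signal over DMSO.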

[13] = target: Retinoic acid receptor alpha (Homo sapiens) (UniProt P10276); assay: ATG_RARa_TRANS: Attagene TRANS-FACTORIAL HepG2 Assay for human Retinoic Acid Receptor alpha (RARa) (AID 2283005; active = hit-call score of the fitted dose curve at least 0.9, where 1 is the maximum)
Chain of Retinoic acid receptor alpha (Homo sapiens) (P10276 whole entry, looked up, the tested form may be a part): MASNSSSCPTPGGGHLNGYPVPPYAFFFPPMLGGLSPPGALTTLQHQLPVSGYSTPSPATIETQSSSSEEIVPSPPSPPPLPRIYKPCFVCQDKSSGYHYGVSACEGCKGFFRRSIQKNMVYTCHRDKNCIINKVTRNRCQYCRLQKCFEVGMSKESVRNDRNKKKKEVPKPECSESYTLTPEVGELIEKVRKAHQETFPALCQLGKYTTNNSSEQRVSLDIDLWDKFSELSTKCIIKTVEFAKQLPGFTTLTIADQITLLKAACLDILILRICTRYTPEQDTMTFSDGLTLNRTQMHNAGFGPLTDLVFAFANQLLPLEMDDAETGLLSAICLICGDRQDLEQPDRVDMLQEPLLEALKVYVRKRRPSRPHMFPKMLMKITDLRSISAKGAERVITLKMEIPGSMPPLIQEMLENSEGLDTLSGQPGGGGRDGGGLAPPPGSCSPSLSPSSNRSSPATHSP
Summary of the method: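 HepG2 cells transiently transfected with multiple reporter units expressing chimeric RARα-GAL4 fusion, with GAL4-UAS-driven reporters. After 24 h compound exposure, reporter mRNA induction quantified by RT-PCR and capillary electrophoresis with fluorescent labeling; gain-of-signal fitted relative to DMSO control.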

[14] = BSK_3C_Proliferation: Cell Proliferation Assessment in the BioMAP Diversity Plus: 3C Assay (AID 2283006); conditions: primary human endothelial cells (HUVEC);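 note: potency may reflect either rise or fall in cell number versus DMSO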
Summary of the method: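 HUVEC, sub-confluent; 48 h chemical exposure; 10% TCA fix, 0.1% SRB stain, A560 total protein. Gain or loss of signal fitted both directions vs DMSO control.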

[15] = target: Peroxisome proliferator-activated receptor gamma (Homo sapiens) (UniProt P37231); assay: ATG_PPARg_TRANS: Attagene TRANS-FACTORIAL HepG2 Assay for human Peroxisome Proliferator-activated Receptor-gamma (PPARg) (AID 2283007; active = hit-call score of the fitted dose curve at least 0.9, where 1 is the maximum)
Summary of the method: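 A TRANS-format multiplexed reporter assay measures activity of an exogenous chimeric NR-Gal4 protein in HepG2 cells. After 24 h of chemical exposure, reporter transcripts are amplified, fluorescently labelled and sized by capillary electrophoresis, with gain of signal scored against DMSO.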

[16] = target: human Retinoic Acid Receptor gamma (RARg), RARG (gene 5916) (UniProt P13631); assay: ATG_RARg_TRANS: Attagene TRANS-FACTORIAL HepG2 Assay for human Retinoic Acid Receptor gamma (RARg) (AID 2283009; active = hit-call score of the fitted dose curve at least 0.9, where 1 is the maximum)
Chain of human Retinoic Acid Receptor gamma (RARg), RARG (gene 5916) (P13631 whole entry, looked up, the tested form may be a part): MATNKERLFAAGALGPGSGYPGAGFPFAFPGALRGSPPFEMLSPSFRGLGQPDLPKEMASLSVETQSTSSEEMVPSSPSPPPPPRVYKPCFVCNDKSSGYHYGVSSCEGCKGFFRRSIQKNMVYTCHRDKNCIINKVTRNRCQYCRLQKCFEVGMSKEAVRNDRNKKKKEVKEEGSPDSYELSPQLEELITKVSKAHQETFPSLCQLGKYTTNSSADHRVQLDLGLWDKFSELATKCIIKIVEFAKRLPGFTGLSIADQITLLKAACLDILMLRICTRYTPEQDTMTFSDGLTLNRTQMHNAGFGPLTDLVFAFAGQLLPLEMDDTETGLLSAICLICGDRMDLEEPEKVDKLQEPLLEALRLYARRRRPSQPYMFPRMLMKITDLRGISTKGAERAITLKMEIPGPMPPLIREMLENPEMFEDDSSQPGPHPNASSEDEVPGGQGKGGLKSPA
Summary of the method: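 Readout: reporter transcript levels via RT-PCR, 6-FAM primer-extension labelling, HpaI digestion and capillary electrophoresis. Cells: HepG2 carrying transfected RARg-GAL4 chimera plus UAS reporter set. Dosing 24 h; DMSO negative control.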

[17] = target: human RAR-related Orphan Receptor beta (RORb), RORB (gene 6096) (UniProt Q92753); assay: ATG_RORb_TRANS: Attagene TRANS-FACTORIAL HepG2 Assay for human RAR-related Orphan Receptor beta (RORb) (AID 2283010; active = hit-call score of the fitted dose curve at least 0.9, where 1 is the maximum)
Chain of human RAR-related Orphan Receptor beta (RORb), RORB (gene 6096) (Q92753 whole entry, looked up, the tested form may be a part): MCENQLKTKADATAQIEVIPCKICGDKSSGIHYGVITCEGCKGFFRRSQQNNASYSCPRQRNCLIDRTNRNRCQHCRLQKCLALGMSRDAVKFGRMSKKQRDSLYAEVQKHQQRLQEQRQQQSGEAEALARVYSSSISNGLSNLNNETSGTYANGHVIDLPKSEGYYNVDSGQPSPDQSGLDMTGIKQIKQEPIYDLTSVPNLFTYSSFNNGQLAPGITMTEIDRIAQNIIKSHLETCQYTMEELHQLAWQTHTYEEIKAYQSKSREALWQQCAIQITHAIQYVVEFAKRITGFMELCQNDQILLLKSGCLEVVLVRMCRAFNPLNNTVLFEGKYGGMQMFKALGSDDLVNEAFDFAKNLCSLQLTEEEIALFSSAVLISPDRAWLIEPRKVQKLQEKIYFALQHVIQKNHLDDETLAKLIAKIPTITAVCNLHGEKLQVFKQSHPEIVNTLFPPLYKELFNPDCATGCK
Summary of the method: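 HepG2, transient MRTU transfection (GAL4-UAS reporters, exogenous NR-Gal4 chimeras); 24 h compound exposure; total RNA → RT-PCR → 6-FAM primer extension → HpaI digest → CE fluorescence. Positive direction vs DMSO baseline.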

[18] = target: human RAR-related Orphan Receptor gamma (RORg), RORC (gene 6097) (UniProt P51449); assay: ATG_RORg_TRANS: Attagene TRANS-FACTORIAL HepG2 Assay for human RAR-related Orphan Receptor gamma (RORg) (AID 2283011; active = hit-call score of the fitted dose curve at least 0.9, where 1 is the maximum)
Chain of human RAR-related Orphan Receptor gamma (RORg), RORC (gene 6097) (P51449 whole entry, looked up, the tested form may be a part): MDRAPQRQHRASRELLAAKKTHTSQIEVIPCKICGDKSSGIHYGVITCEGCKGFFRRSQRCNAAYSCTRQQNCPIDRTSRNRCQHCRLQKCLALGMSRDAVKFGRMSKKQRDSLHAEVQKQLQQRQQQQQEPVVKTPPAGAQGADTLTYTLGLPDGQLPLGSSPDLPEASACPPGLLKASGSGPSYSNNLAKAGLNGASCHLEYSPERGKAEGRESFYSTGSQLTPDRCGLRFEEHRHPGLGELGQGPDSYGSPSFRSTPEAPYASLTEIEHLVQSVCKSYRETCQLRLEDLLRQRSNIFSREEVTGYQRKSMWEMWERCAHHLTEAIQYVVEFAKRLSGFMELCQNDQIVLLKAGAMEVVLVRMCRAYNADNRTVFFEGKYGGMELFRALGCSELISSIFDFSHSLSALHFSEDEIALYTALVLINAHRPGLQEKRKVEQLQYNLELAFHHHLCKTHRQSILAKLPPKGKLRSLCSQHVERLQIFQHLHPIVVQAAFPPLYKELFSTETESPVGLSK
Summary of the method: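 HepG2 cells transiently transfected with GAL4-UAS reporter units and chimeric RORg-Gal4 construct; after 24 h chemical exposure, reporter mRNA measured by RT-PCR with fluorescent capillary electrophoresis, gain of signal fitted against DMSO.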

[19] = target: Myc proto-oncogene protein (Homo sapiens) (UniProt P01106); assay: ATG_Myc_CIS: Attagene CIS-FACTORIAL HepG2 Assay for human Myelocytomatosis (Myc) Proto-Oncogene Transcription Factor (AID 2282990); conditions: HepG2, Attagene cis-reporter transcription factor activity; actives raise or lower the signal
Chain of Myc proto-oncogene protein (Homo sapiens) (P01106 whole entry, looked up): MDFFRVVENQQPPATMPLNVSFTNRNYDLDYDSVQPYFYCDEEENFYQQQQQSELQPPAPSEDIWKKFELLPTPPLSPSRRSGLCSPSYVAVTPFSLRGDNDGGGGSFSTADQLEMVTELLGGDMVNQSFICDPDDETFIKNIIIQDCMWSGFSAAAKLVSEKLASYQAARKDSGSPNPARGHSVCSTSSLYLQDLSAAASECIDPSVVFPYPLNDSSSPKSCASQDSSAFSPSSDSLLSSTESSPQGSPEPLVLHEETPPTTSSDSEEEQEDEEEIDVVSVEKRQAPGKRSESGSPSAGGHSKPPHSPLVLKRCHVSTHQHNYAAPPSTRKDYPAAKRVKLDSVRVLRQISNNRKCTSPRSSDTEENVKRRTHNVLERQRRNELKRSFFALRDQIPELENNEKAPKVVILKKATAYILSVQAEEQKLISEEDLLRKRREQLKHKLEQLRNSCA
Summary of the method: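 Multiplexed cis-reporter transcription in HepG2 cells after 24 h chemical treatment. Reporter mRNA measured by RT-PCR and capillary electrophoresis fluorescence; activity fitted bidirectionally against DMSO control.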

[20] = target: Nuclear receptor subfamily 1 group I member 2 (Homo sapiens) (UniProt O75469); assay: ATG_PXR_TRANS: Attagene TRANS-FACTORIAL HepG2 Assay for human Pregnane X Receptor (PXR) (AID 2283008; active = hit-call score of the fitted dose curve at least 0.9, where 1 is the maximum)
Chain of Nuclear receptor subfamily 1 group I member 2 (Homo sapiens) (O75469 whole entry, looked up, the tested form may be a part): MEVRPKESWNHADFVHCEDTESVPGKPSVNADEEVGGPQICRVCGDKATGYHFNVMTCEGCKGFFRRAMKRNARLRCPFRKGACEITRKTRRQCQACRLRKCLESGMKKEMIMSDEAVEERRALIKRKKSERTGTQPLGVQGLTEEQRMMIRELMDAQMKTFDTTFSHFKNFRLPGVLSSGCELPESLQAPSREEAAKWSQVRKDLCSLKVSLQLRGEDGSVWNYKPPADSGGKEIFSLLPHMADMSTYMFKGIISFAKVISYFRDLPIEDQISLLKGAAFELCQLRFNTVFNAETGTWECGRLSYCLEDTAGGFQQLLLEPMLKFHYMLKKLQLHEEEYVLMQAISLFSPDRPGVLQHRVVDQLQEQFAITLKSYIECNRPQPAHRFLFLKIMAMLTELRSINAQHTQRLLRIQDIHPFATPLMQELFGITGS
Summary of the method: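 Transactivation by exogenous PXR–GAL4 fusion measured as reporter transcript induction after 24 h compound treatment of transfected human HepG2 cells. Read-out via RT-PCR and capillary electrophoresis of labelled fragments, fitted upward relative to DMSO.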

Measured: AC50

OCCN1CN(CCO)CN(CCO)C1
active: [2] 56.5 µM | [3] 160 µM | [5] 20 µM | [6] 32.6 µM | [7] 32.8 µM | [8] 30.2 µM | [11] 29.4 µM | [14] 24.2 µM
not listed: [19] | [20]
inactive: all other assays above

CCCCCCCCCCCC(=O)O
active: [2] 100 µM | [3] 90.6 µM
inactive: [19] | [2] | [3] | [9] | [10] | [12] | [13] | [20] | [16]

NS(=O)(=O)O
inactive: [19] | [3] | [4] | [9] | [10] | [20] | [17] | [18]

CCC(C)c1nccnc1OC (stereo not given)
inactive: [19] | [2] | [3] | [4] | [9] | [12] | [13] | [18]
